Data published in PubChem BioAssay (EPA / NIEHS).
Several values for one entry are separate records, joined by “and”; a condition that tells them apart may be missing. Equal values may be shown once. Some compounds were tested as several samples or in several runs, with calls that do not always agree. Activity calls are given as the source filed them. The calls were made as follows: active = hit-call score of the fitted dose curve at least 0.9, where 1 is the maximum; inactive = score below 0.9.

Read-out: Vascular cell adhesion molecule 1 (VCAM1), VCAM1 (gene 7412)
Assay: BSK_hDFCGF_VCAM1: BioMAP Diversity Plus: hDFCGF Assay for Vascular cell adhesion molecule 1 (VCAM1) Biomarker Activity (AID 2283065);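 as to AC50: VCAM-1 protein level quantified by ELISA after 24 h chemical exposure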
Details: primary human foreskin fibroblasts; actives raise or lower the signal
How it was run: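 Primary human foreskin fibroblasts (hDFCGF system) were dosed with chemical and VCAM-1 was measured by ELISA 24 h later. Bidirectional curve fitting used DMSO as negative control and activity baseline.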

SMILES	AC50	outcome
O=c1n(CC2CO2)c(=O)n(CC2CO2)c(=O)n1CC1CO1 (centres undefined)	11.6 µM (active)	–
CCOC(=O)COc1ccc2c(c1)CC(NCC(O)c1cccc(Cl)c1)CC2 (centres undefined)	21.9 µM (active)	–
O=C1CCC(N2C(=O)c3ccccc3C2=O)C(=O)N1 (centres undefined)	–	inactive
Cn1cnc([N+](=O)[O-])c1Sc1ncnc2nc[nH]c12	12.6 µM (active) and 16 µM (active)	inactive
CCOCCOCCOCCO	–	inactive
CCOC(=O)CC(CC(=O)OCC)(OC(C)=O)C(=O)OCC	–	inactive
CCCN(C1CCN(C(=O)C2CCNCC2)CC1)[C@@H]1CCc2ccc(OC)cc2C1	–	inactive
CC(C)CC(C)(O)C#CC(C)(O)CC(C)C (centres undefined)	–	inactive
O=C(O)c1cc(N=Nc2ccc(S(=O)(=O)Nc3ccccn3)cc2)ccc1O	–	inactive
CNCc1ccc(NC(=O)c2c[nH]c3c2C(=O)CCC3)cc1	–	inactive
Cc1ccc(S(=O)(=O)O)cc1C	–	inactive
C1N2CN3CN1CN(C2)C3	–	inactive
Cn1c(=O)c2c(ncn2C)n(C)c1=O	–	inactive
Cc1[nH]cnc1C[C@H]1CCc2c(C)c3ccccc3n2C1=O	–	inactive
CCNc1ccccc1	–	inactive
On1ccccc1=S	0.479 µM (active)	–
CCCC(=O)OCC	–	inactive
Nc1cccc(N)c1	–	inactive
CC1=CC(=O)CC(C)(C)C1	–	inactive
Cc1ccc(O)cc1	–	inactive
CCn1nc(Cc2ccccc2)cc1C1CCN(C[C@H]2C[C@H](N(C)[C@@H](C(=O)O)C(C)C)C[C@@H]2c2cccc(F)c2)CC1	–	inactive
CC(C)CCO	–	inactive
Cc1ccc(N)cc1O	–	inactive
CN(C)c1ccc(N=NS(=O)(=O)O)cc1	3.79 µM (active)	–
COc1ccc2sc(C(=O)Nc3nnn[nH]3)c(OC(C)C)c2c1	12.2 µM (active)	–
O=C(O)CC(O)C(=O)O (centres undefined)	–	inactive
CCCCCCCCCCCCCCCO	–	inactive
COC(=O)c1c(Cl)c(Cl)c(C(=O)OC)c(Cl)c1Cl	–	inactive
Nc1ccc(Nc2ccccc2)cc1	5.54 µM (active)	–

Read-out: Plasminogen activator inhibitor-1 (PAI1), SERPINE1 (gene 5054)
Assay: BSK_hDFCGF_PAI1: BioMAP Diversity Plus: hDFCGF Assay for Plasminogen activator inhibitor-1 (PAI1) Biomarker Activity (AID 2283066)
Details: primary human foreskin fibroblasts; actives raise or lower the signal
How it was run: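 Fibroblasts from human foreskin were treated with test chemical. After 24 h, PAI-1 was measured by ELISA. Activity was fitted in both directions relative to DMSO.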

SMILES	AC50	outcome
O=c1n(CC2CO2)c(=O)n(CC2CO2)c(=O)n1CC1CO1 (centres undefined)	22 µM (active)	–
CCOC(=O)COc1ccc2c(c1)CC(NCC(O)c1cccc(Cl)c1)CC2 (centres undefined)	31.7 µM (active)	–
O=C1CCC(N2C(=O)c3ccccc3C2=O)C(=O)N1 (centres undefined)	–	inactive
Cn1cnc([N+](=O)[O-])c1Sc1ncnc2nc[nH]c12	11.7 µM (active)	inactive
CCOCCOCCOCCO	–	inactive
CCOC(=O)CC(CC(=O)OCC)(OC(C)=O)C(=O)OCC	–	inactive
CCCN(C1CCN(C(=O)C2CCNCC2)CC1)[C@@H]1CCc2ccc(OC)cc2C1	–	inactive
CC(C)CC(C)(O)C#CC(C)(O)CC(C)C (centres undefined)	–	inactive
O=C(O)c1cc(N=Nc2ccc(S(=O)(=O)Nc3ccccn3)cc2)ccc1O	–	inactive
CNCc1ccc(NC(=O)c2c[nH]c3c2C(=O)CCC3)cc1	–	inactive
Cc1ccc(S(=O)(=O)O)cc1C	–	inactive
C1N2CN3CN1CN(C2)C3	–	inactive
Cn1c(=O)c2c(ncn2C)n(C)c1=O	–	inactive
Cc1[nH]cnc1C[C@H]1CCc2c(C)c3ccccc3n2C1=O	–	inactive
CCNc1ccccc1	–	inactive
On1ccccc1=S	1.7 µM (active)	–
CCCC(=O)OCC	–	inactive
Nc1cccc(N)c1	–	inactive
CC1=CC(=O)CC(C)(C)C1	–	inactive
Cc1ccc(O)cc1	–	inactive
CCn1nc(Cc2ccccc2)cc1C1CCN(C[C@H]2C[C@H](N(C)[C@@H](C(=O)O)C(C)C)C[C@@H]2c2cccc(F)c2)CC1	–	inactive
CC(C)CCO	–	inactive
Cc1ccc(N)cc1O	–	inactive
CN(C)c1ccc(N=NS(=O)(=O)O)cc1	–	inactive
COc1ccc2sc(C(=O)Nc3nnn[nH]3)c(OC(C)C)c2c1	6.57 µM (active)	–
O=C(O)CC(O)C(=O)O (centres undefined)	–	inactive
CCCCCCCCCCCCCCCO	–	inactive
COC(=O)c1c(Cl)c(Cl)c(C(=O)OC)c(Cl)c1Cl	–	inactive
Nc1ccc(Nc2ccccc2)cc1	–	inactive

Read-out: Intercellular Adhesion Molecule 1 (ICAM1), ICAM1 (gene 3383)
Assay: BSK_KF3CT_ICAM1: BioMAP Diversity Plus: KF3CT Assay for Intercellular Adhesion Molecule 1 (ICAM1) Biomarker Activity (AID 2283067)
Details: primary human keratinocytes with fibroblasts; actives raise or lower the signal
How it was run: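 Human keratinocyte plus foreskin fibroblast primary co-culture was exposed to chemical for 24 h. ICAM-1 was then quantified by ELISA, and the data were fit bidirectionally against DMSO as the negative control and baseline.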

SMILES	outcome	AC50
O=c1n(CC2CO2)c(=O)n(CC2CO2)c(=O)n1CC1CO1 (centres undefined)	inactive	–
CCOC(=O)COc1ccc2c(c1)CC(NCC(O)c1cccc(Cl)c1)CC2 (centres undefined)	inactive	–
O=C1CCC(N2C(=O)c3ccccc3C2=O)C(=O)N1 (centres undefined)	inactive	–
Cn1cnc([N+](=O)[O-])c1Sc1ncnc2nc[nH]c12	inactive	–
CCOCCOCCOCCO	inactive	–
CCOC(=O)CC(CC(=O)OCC)(OC(C)=O)C(=O)OCC	inactive	–
CCCN(C1CCN(C(=O)C2CCNCC2)CC1)[C@@H]1CCc2ccc(OC)cc2C1	inactive	–
CC(C)CC(C)(O)C#CC(C)(O)CC(C)C (centres undefined)	inactive	–
O=C(O)c1cc(N=Nc2ccc(S(=O)(=O)Nc3ccccn3)cc2)ccc1O	inactive	–
CNCc1ccc(NC(=O)c2c[nH]c3c2C(=O)CCC3)cc1	inactive	–
Cc1ccc(S(=O)(=O)O)cc1C	inactive	–
C1N2CN3CN1CN(C2)C3	inactive	–
Cn1c(=O)c2c(ncn2C)n(C)c1=O	inactive	–
Cc1[nH]cnc1C[C@H]1CCc2c(C)c3ccccc3n2C1=O	inactive	–
CCNc1ccccc1	inactive	–
On1ccccc1=S	–	10.4 µM (active)
CCCC(=O)OCC	inactive	–
Nc1cccc(N)c1	inactive	–
CC1=CC(=O)CC(C)(C)C1	inactive	–
Cc1ccc(O)cc1	inactive	–
CCn1nc(Cc2ccccc2)cc1C1CCN(C[C@H]2C[C@H](N(C)[C@@H](C(=O)O)C(C)C)C[C@@H]2c2cccc(F)c2)CC1	inactive	–
CC(C)CCO	inactive	–
Cc1ccc(N)cc1O	inactive	–
CN(C)c1ccc(N=NS(=O)(=O)O)cc1	inactive	–
COc1ccc2sc(C(=O)Nc3nnn[nH]3)c(OC(C)C)c2c1	–	24 µM (active)
O=C(O)CC(O)C(=O)O (centres undefined)	inactive	–
CCCCCCCCCCCCCCCO	inactive	–
COC(=O)c1c(Cl)c(Cl)c(C(=O)OC)c(Cl)c1Cl	inactive	–
Nc1ccc(Nc2ccccc2)cc1	inactive	–
